# Bioassay records: PubChem BioAssay, National Center for Advancing Translational Sciences (NCATS)
# Sampled rows, rich in hits. Any-hit rate of the full collection: about 21%.
# IL-1B inflam inh: blocks inflammasome-driven IL-1 beta release. THP-1 LPS/ATP IL-1B secretion, AlphaLISA, 16 h; stronger effect = lower value. activity change, % at 57.5 µM. 360,000 compounds, 4.7% hits; in the data active means activity change below about -50%; inconclusive means mostly about -30% to -49%
#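 Secreted IL-1B measured by AlphaLISA bead assay after 16 h compound exposure of THP-1 cells; compounds (final up to 57.5 uM) added 1 h before LPS (250 ng/mL) and ATP (1.25 mM) stimulation; lower signal means less secretion.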
# RORg inh: inhibitors of mouse ROR gamma transcriptional activity | AID 2551 | Potency, µM (highest dose often 53.6 µM), for the others: at the top dose activity change, negative = inhibition, hits mostly inhibitors | Drosophila S2 Gal4-RORgamma UAS-luciferase reporter, 20 h | 310,000 compounds, 5.4% hits; further: potency means the concentration at half of the fitted maximal effect; nearly all actives have a fitted effect of over 60% in size
# Target sequence (P51450 whole entry, looked up, the tested form may be a part): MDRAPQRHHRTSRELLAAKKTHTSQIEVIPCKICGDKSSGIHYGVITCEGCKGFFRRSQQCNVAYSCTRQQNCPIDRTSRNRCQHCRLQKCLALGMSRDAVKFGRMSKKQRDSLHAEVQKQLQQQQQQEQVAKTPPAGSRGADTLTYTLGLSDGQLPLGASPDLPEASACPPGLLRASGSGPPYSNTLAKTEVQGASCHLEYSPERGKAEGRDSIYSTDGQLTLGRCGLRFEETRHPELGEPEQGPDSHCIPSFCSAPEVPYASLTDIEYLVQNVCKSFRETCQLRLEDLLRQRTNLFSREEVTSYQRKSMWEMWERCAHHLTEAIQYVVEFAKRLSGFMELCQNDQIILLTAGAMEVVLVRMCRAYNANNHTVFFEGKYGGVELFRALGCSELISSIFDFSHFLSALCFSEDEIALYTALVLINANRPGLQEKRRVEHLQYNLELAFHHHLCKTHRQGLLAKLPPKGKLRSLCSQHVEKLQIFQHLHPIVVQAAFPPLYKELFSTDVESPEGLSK
#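 Luminescence from a UAS-regulated Photinus luciferase reporter in stably transfected Drosophila Schneider cells is measured; decreased signal marks ROR gamma inhibition. Fusion expression is induced by 700 uM copper sulfate for 20 hr.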
# Gal4-VP16 FLuc: counter-screen for ROR gamma inhibitors: Gal4-VP16 reporter | Potency, µM (titrated, usually from 53.6 µM), for inactives: at the top dose activity, negative = inhibition, most hits filed as inhibitors | 310,000 compounds, 3.5% hits | AID 2546 | Drosophila S2 Gal4-VP16 UAS-luciferase, luminescence, 20 h;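 further: Gal4-VP16 expression switched on by copper sulfate through the metallothionein promoter; potency means the concentration at half of the fitted maximal effect; nearly all actives have a fitted effect of over 50% in size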
# DT40 TDP1 no CPT: qHTS for Inhibitors of human tyrosyl-DNA phosphodiesterase 1 (TDP1): qHTS in cells in absence of CPT | DT40 Tdp1-/- hTDP1 cells, no CPT, ATP luminescence, 48 h | Potency, µM (titrated, usually from 46.2 µM), for inactives: top-dose activity change, negative = growth inhibition, hits mostly inhibitors | 420,000 compounds, 15% hits | AID 686978, 2013; further: potency means the concentration at half of the fitted maximal effect; nearly all actives have a fitted effect of over 55% in size
#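 DT40 Tdp1-/-;hTDP1 cells, no CPT (DMSO vehicle only), 400 cells/well; compounds pin-transferred; ≥48 hr, 37 °C; CellTiter-Glo 30 min RT dark, luminescence read.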
# DT40 TDP1 CPT: growth inhibition of DT40 Tdp1-/-;hTDP1 cells with camptothecin (screen for TDP1 inhibitors) | chicken DT40 Tdp1-/-;hTDP1 cells + 20 nM CPT, ATP luminescence, 48 h | Potency, µM (top dose mostly 46.2 µM), without a hit: top-dose activity change, negative = growth inhibition, hits mostly inhibitors | 420,000 compounds, 12% hits; further: potency means the concentration at half of the fitted maximal effect; nearly all actives have a fitted effect of over 55% in size
#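 Chicken DT40 Tdp1-/- cells stably complemented with human TDP1 were seeded at 400 cells/well in medium containing 20 nM camptothecin, exposed to pin-transferred compounds, and grown at 37 °C for at least 48 hr. Viability was read as ATP luminescence.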
# ELG1 repair inh: blocks ELG1-dependent DNA repair in HEK293T cells | AID 504467 | Potency, µM (doses to about 46.1 µM), for inactives: top-dose activity change, negative = inhibition, most hits filed as inhibitors | 330,000 compounds, 2.3% hits | HEK293T ELG1-luciferase reporter, luminescence, 16 h; DNA damage induced by 5-fluorouridine; further: potency means the concentration at half of the fitted maximal effect; nearly all actives have a fitted effect of over 55% in size
#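 DMSO vehicle served as the neutral condition. Each well held 2,000 cells given 5-fluorouridine plus compound; after 16 hr at 37 °C/5% CO2, ONE-Glo was added and luciferase measured 30 min later.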
# * hit, by the source's call; u = inconclusive; x = no result shown; [ ] = another dose, or the depositor's remark. Unless noted, the call rests on the fitted dose curve; in most records, active means well fitted curve in the direction sought with a large enough effect; inconclusive means small, poorly fitted or top-dose-only effect, or another doubt; inactive means no such curve, though single readings can be large; an effect the other way counts as inactive or inconclusive. On the % scale 0 is the no-effect control and ±100 the full control effect.
SMILES,IL-1B inflam inh,RORg inh,Gal4-VP16 FLuc,DT40 TDP1 no CPT,DT40 TDP1 CPT,ELG1 repair inh
Cc1ccc(C(=O)Nc2ccccc2N2CCOCC2)cc1S(=O)(=O)N1CCOCC1,-18,x,x,-28%,u,u
CCCC(=O)Nc1ccc(C(=O)/C=C/c2ccc(SC)cc2)cc1,0,u,-16%,18µM*,13µM*,-3%
Cc1ccc(C2=NN(C(=O)CCl)C(c3cccs3)C2)o1 (stereo not given),-102*,u,u,2.6µM*,2.1µM*,u
CCn1cc(C(=O)NCCc2ccc(Cl)cc2)c(=O)c2cc(S(=O)(=O)N3CCc4ccccc4C3)ccc21,x,x,x,u,-1%,x
Cc1cc(Cl)ccc1N=c1ssnc1Cl,u,11µM*,u,16µM*,13µM*,16µM*
CC[C@]1(C(=O)OC)[C@H]2C(=O)N(C)C(=O)[C@H]2[C@H]2CN(C)C(=NC)N21,15,x,x,-2%,-14%,12%
O=C1CN(C(=O)CSc2nc3cc(Cl)ccc3c(=O)n2Cc2ccccc2)c2ccccc2N1,-72*,u,13µM*,u,u,u
Cc1ccc(C)c(N2CCN(c3nc4ccccc4c(=O)n3-c3ccccc3)CC2)c1,x,x,x,9.2µM*,10µM*,x
CCC1(c2ccccc2)NC(=S)N(c2ccc(C)c(C)c2)N1 (stereo not given),25,2.8µM*,u,u,-8%,u
COCCCNC(=S)N/N=C/c1ccc(OC)cc1,x,5.6µM*,u,-27%,1%,0%
O=C(C1CCCCN1S(=O)(=O)c1ccc(F)cc1)N1CCN(c2ccccc2F)CC1 (stereo not given),17,-18%,3%,u,-26%,-10%
CC(C)(C)N(Cc1ccccc1)C(=O)CN1C(=O)c2ccccc2S1(=O)=O,2,x,x,21µM*,u,-3%
Cc1ccc(/C=N/NC(=O)c2ccc(-c3ccccc3)cc2)o1,-8,13µM*,u,u,-3%,2%
COCC(=O)N1CCC[C@@]2(CCN(c3ncccn3)C2)C1,x,-5%,6%,-1%,2%,x
O=c1[nH]c2ccccc2n1CCC1CCCCC1,-1,u,u,u,-25%,u
COc1ccc(-n2ncc3c(NC(C)C)ncnc32)cc1,0,11µM*,u,u,-1%,u
CC(C)(C)OC(=O)N1CCC(c2c(C(=O)NC3CC3)cnn2-c2ccccc2)CC1,37,-14%,-8%,5%,-3%,-2%
Cc1cc(-c2cccs2)c2c(n1)sc1c(=O)[nH]c(=O)[nH]c12,3,-27%,-8%,u,16µM*,-18%
N#Cc1nc(COc2cccc(Cl)c2)oc1N1CCN(c2ccccc2)CC1,-20,17%,-3%,u,u,-6%
O=C(NCc1cccnc1)c1nc(-c2ccccc2)n(-c2ccccc2)n1,27,-6%,3%,-22%,u,-18%
CCOC(=O)Cn1c(=O)oc2cc(S(=O)(=O)N3CCN(c4cc(C)ccc4C)CC3)ccc21,x,x,x,u,18µM*,x
O=C(N/N=C/c1ccccc1F)NC1CCCCC1,0,30%,-4%,-21%,-1%,u
CCOC(=O)c1ccc(N2C(=O)c3n[nH]c(-c4ccco4)c3C2c2cccc(F)c2)cc1 (stereo not given),x,x,x,21µM*,18µM*,x
O=C(/C=C/c1ccc(Br)cc1)NC1CCCCCC1,-11,-6%,-17%,u,-13%,u
O/N=C(/C[n+]1csc2ccccc21)c1ccccc1,x,x,x,1.1µM*,1.1µM*,x
SMILES,IL-1B inflam inh,RORg inh,Gal4-VP16 FLuc,DT40 TDP1 no CPT,DT40 TDP1 CPT,ELG1 repair inh
CCN(c1ccccc1)S(=O)(=O)c1ccc(C(=O)N2CCN(c3ccccc3)CC2)cc1,0,x,x,21µM*,u,u
COc1ccc(/C(C)=N/OC/C(O)=C(\C#N)c2nc3ccccc3[nH]2)cc1,22,u,-1%,0%,-22%,15%
O=C(Nc1cccc(S(=O)(=O)N2CCCCC2)c1)c1ccc(OCC2CCCO2)cc1 (stereo not given),-15,u,u,16µM*,21µM*,13µM*
Cc1cc(F)ccc1NC(=O)c1cc(S(=O)(=O)N2CCc3ccccc32)cn1C,-9,8%,-14%,26µM*,u,u
CCOc1cnn(-c2cc(Oc3ccc(C)cc3)ncn2)c(=O)c1Cl,-1,4%,4%,-25%,2%,9%
O=C(Cn1c(O)c(/C=C2\C=Nc3ccc(Br)cc32)sc1=O)N1CCCC1,u,7%,-3%,u,21µM*,-27%
Cc1ccc(C)c(N2CCN(C(=O)Cn3c(=O)oc4cc(S(=O)(=O)N5CCCC5)ccc43)CC2)c1,30,u,-9%,12µM*,16µM*,u
CCN(C(=O)c1cc2cc(OC)ccc2oc1=O)c1cccc(C)c1,2,8%,1%,-24%,-22%,-7%
O=C(COc1ccccc1C(=O)Nc1ccccc1)NCCCCc1ccccc1,x,x,x,18µM*,u,x
CCCS(=O)(=O)NCc1ccc2c(c1)cc(C)n2C,-69*,-3%,1%,-24%,-24%,u
COc1ccc(NC(=O)C(NS(=O)(=O)c2ccc3c(c2)CCCC(=O)N3)C(C)C)c(OC)c1 (stereo not given),x,x,x,0%,-14%,x
CCc1ccc(S(=O)(=O)c2nnn3c2nc(N2CCC(C(N)=O)CC2)c2cc(Cl)ccc23)cc1,x,x,x,23µM*,u,x
CC(=O)c1ccc(OCc2cc(C(=O)N(C)CC3COc4ccccc4O3)no2)cc1 (stereo not given),-26,x,x,13µM*,10µM*,x
COc1ccc(N(CC(=O)Nc2cc(C)ccc2OC)S(=O)(=O)c2c(C)noc2C)cc1,43,-10%,-2%,u,23µM*,u
F[B-](F)(F)COCc1ccccc1Br,u,x,x,-1%,12%,x
Cc1ccc(NC(=O)COc2ccc3oc4c(c3c2)CCCC4)cc1C,x,x,x,-27%,-26%,x
COc1ccc(C2C3=C(COC3=O)Oc3cc4c(cc32)OCO4)cc1OC (stereo not given),9,x,x,1.5µM*,1.8µM*,x
Cc1cccc(NC(=O)C2CCCN(S(=O)(=O)c3cccc4nsnc34)C2)c1 (stereo not given),0,15%,-8%,u,u,u
COc1ccc(COc2cc(-c3cccc(OC)c3)nc3ccc(NC(=O)C(C)C)cc23)cc1,61,38%,-27%,4.6µM*,4.6µM*,u
